Experimental data reported in PubChem BioAssay AID624305 (National Center for Advancing Translational Sciences (NCATS), 2012).
Inconclusive results are not listed. Where a call stands in place of a potency, no number is given. Unmarked numbers belong to inactive results. Calls of active or inactive are those of the source. Calls come from the whole dose curve; as a rule, active = well fitted activation curve with a large enough effect; inconclusive = small, poorly fitted or top-dose-only effect; inactive = no such curve, though single readings can be large or run the other way.

experiment: qHTS assay for re-activators of p53 using a Luc reporter: Hit Validation; conditions: p53-responsive luciferase reporter cells, luminescence, H1299 line expressing heat-sensitive Ala138Val p53; series mostly up to 46.1 µM; note: nearly all actives have a fitted effect of over 75% in size
Text: The p53 tumor suppressor plays a key role in suppression of tumorigenesis and in human carcinogenesis. It is frequently found inactivated in human cancers, mainly by point mutation. These point mutations are found in a wide variety of human cancers and a majority of them affect the DNA binding domain of the protein. The point mutations either alter native p53 conformation or abolish DNA contact. Additionally, cancer cells with p53 mutations are more resistant to chemo-radiation therapies.
In order to find activators to reactivate this important protein, a cell-based screen for p53-dependent luciferase-reporter expression was developed. A p53-null H1299 lung cancer cell line was stably co-transfected with a temperature sensitive p53 mutant, p53-A138V, and a p53-responsive BP100-luciferase reporter. This cell model has previously been characterized in a gene chip profiling experiment for p53 activation. By lowering the culture temperature from 37 deg C (mutant p53 conformation) to 32 deg C (w.t. p53 conformation), a 30-60 fold increase in activation of luciferase activity is observed. At assay temperate, 37 deg C, basal reporter expression is very low and after the addition of detection reagent, a luminescent read-out is carried out. This is the hit validation assay, confirming the hits identified from the primary screen.
NIH Chemical Genomics Center [NCGC]
NIH Molecular Libraries Probe Production Centers Network [MLPCN]
Assay Provider (PI): Yi Sung, University of Michigan at Ann Arbor
5ul of 1000 cells per well are dispensed in all wells except column 4, into white solid-bottom TC-treated Kalypsys plates. The cells are kept in Opti-MEM and supplemented with 10% FBS and dispensed using a Multidrop (Thermo). Then using the Kalypsys pin-tool, 23nl of compounds are pinned. The compounds are starting concentration at 10mM, with 1:5 dilution, 4 points, and the control compound nocodazole is pinned in column 1 at 25mM, 1:3 dilution, in duplicate, 25mM nocodazole is pinned in column 2. Please note, all concentrations are working concentrations. 5ul of 1pM purified luciferase enzyme is dispensed using the Kalypsys dispenser in column 4. Plates are incubated for 24 hrs at 37 deg C, 5% CO2, and 95% humidity. Then 4ul of the detection reagent Amplite (ABD Bioquest) is added using the Kalypsys dispenser. Plates are incubated for 10 min at ambient room temperature and are then read on the ViewLux (Perkin Elmer) using a clear filter for a luminescent read-out.
Potency is the fitted concentration of half-maximal effect.

Compound | Potency | activation
Cc1cccc(NC(=O)/C=C/c2ccc([N+](=O)[O-])s2)c1 | inactive | –
N#CC1=C(N)N2C(=C(C#N)C13CCCCC3)SC1CCCCC12O (stereo not given) | inactive | –
Cc1cnc(C(=O)OCC(=O)Nc2ccc(OCc3ccccc3)cc2)cn1 | 18.4 µM (active) | –
COc1ccc(-c2nc(-c3ccc(NC(=O)c4ccncc4)cc3)no2)cc1OC | inactive | –
CCOC(=O)C1=C(C)Nc2ncnn2C1c1c[nH]c2ccccc12 (stereo not given) | inactive | –
CC(Sc1nc(N)cc(=O)[nH]1)C(=O)NNC(=O)c1cccc(Cl)c1 (stereo not given) | inactive | –
Fc1ccccc1/C=C/c1ccc2ccccc2n1 | 0.731 µM (active) | –
Nc1nonc1-n1nnc(C(=O)N/N=C/c2ccc(Br)cc2)c1CSC1=NCCS1 | 3.66 µM (active) | –
O=C1NC(c2ccc(Br)cc2)=N/C1=C/c1ccco1 | 0.58 µM (active) | –
COc1cc(C(=S)N2CCOCC2)ccc1OC(=O)c1ccccc1C | inactive | –
COc1cccc(Oc2ccc(N)cn2)c1 | inactive | –
Cc1ccc(CNc2cc(C(=O)O)ccc2Cl)s1 | inactive | –
Fc1cccc(NCc2cn3ccccc3n2)c1 | 3.26 µM (active) | –
Clc1cccc(N/N=C(\Cc2nc3ccccc3[nH]2)c2ccccc2)c1 | inactive | –
CN(NC1CC(=O)N(c2ccccc2)C1=O)c1ccccc1 (stereo not given) | inactive | –
CC(C)(C)c1ccc(S(=O)(=O)N2CCSC2)cc1 | – | -4.43% [at 9.22 µM]
CN1CCN(C2=C(Cl)C(=O)N(Cc3ccccc3)C2=O)CC1 | inactive | –
Clc1ccc(-c2nnc(N3CCCC3)nn2)cc1 | 0.731 µM (active) | –
CC(C)N1CCc2c(sc(NC(=S)NC(=O)c3ccccc3)c2C#N)C1 | – | 7.78% [at 9.22 µM]
O=C(Nc1ccccc1Oc1ccccc1)c1cc([N+](=O)[O-])ccc1Cl | inactive | –

Compound | Potency | activation
Clc1ccc(OCc2nc(-c3ccccn3)n[nH]2)cc1 | inactive | –
C#CC(C)(CC)NC(=O)Cn1nnc(-c2ccc(S(C)(=O)=O)cc2)n1 (stereo not given) | inactive | –
CC1CCN(C2=C(NS(=O)(=O)c3ccc(Br)cc3)C(=O)c3ccccc3C2=O)CC1 | inactive | –
COc1ccc2c(c1)Cc1sc(NC(C)=O)nc1-2 | 11.6 µM (active) | –
O=C(CC(Nc1ccc(F)cc1)C(=O)OCC(=O)c1cccs1)c1ccccc1 (stereo not given) | inactive | –
COC(=O)c1ccc(/C=C/c2ccc3cccc(OC(C)=O)c3n2)cc1 | 2.91 µM (active) | –
Cc1ccc(NC(=O)Nc2ccccc2)c(Br)c1 | 8.2 µM (active) | –
Oc1ccccc1-c1cc(-c2ccccc2)n[nH]1 | 3.66 µM (active) | –
Cc1ccc(NC(=S)NC(=O)c2cccs2)cc1F | 9.2 µM (active) | –
CN(C(=O)NC(=O)C1=C(N2CCOCC2)/C(=C/c2ccccc2)CC1)S(C)(=O)=O | inactive | –
Cc1cccc(C)c1NC(=O)CC(NCc1ccco1)C(=O)O (stereo not given) | – | -13.7% [at 9.22 µM]
O=C(CCc1nc(-c2ccccc2F)no1)NC1CCCCCC1 | inactive | –
Cc1cccc(Nc2cc(=O)[nH]c(=O)[nH]2)c1C | inactive | –
CS(=O)(=O)c1ccc2nc(NC(=O)c3ccco3)sc2c1 | 14.6 µM (active) | –
Cc1cs/c(=N\N=C\c2ccc(O)cc2)n1Cc1ccco1 | inactive | –
N#Cc1cc2c(nc1SCC(=O)Nc1nccs1)CCCCC2 | 0.206 µM (active) | –
CC(=O)N/C(=C/c1ccc2c(c1)OCO2)C(=O)Nc1ccccc1 | inactive | –
CC(=O)/C=C(\C)Nc1ccc(-c2cnc(-c3ccccc3)o2)cc1 | 2.59 µM (active) | –
O=C(Nc1ccc2c(c1)OCO2)c1cc(Cl)ccn1 | 4.61 µM (active) | –
O=C(COC(=O)c1ccc(-c2nnc(-c3ccccc3)o2)cc1)c1ccccc1 | 2.91 µM (active) | –
